This passage reports activity change, negative = inhibition, activity, negative = inhibition and Potency results from PubChem BioAssay (NCATS).

Molecules are shown by their SMILES. Values without a mark were called inactive. Records with an inconclusive call do not appear. Calls of active or inactive are those of the source. Unless noted, calls follow the shape of the dose curve; as a rule, active = well fitted curve in either direction with a large enough effect (not every such curve was filed as active); inconclusive = small, poorly fitted or top-dose-only effect, or another doubt; inactive = flat fitted curve, though single readings scatter.

Experiment [1] in a line: NFAT Signaling Pathway (AID 444).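 Also: carbachol stimulus at about its EC50 of 1 µM final; % is scaled to controls: 0 for no effect and ±100 for the full control effect.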 Conditions: Jurkat NFAT-bla M1, carbachol, beta-lactamase ratio, 5 h; at 17.2 µM (top of the series) unless noted. Put shortly: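 Jurkat cells with NFAT-driven β-lactamase reporter and co-expressed M1 receptor, stimulated with carbachol (final 1 uM, ~EC50), compound titration, 5 h at 37 °C. CCF4 loaded 1 h at RT; 460/530 nm ratio gave %activity and AC50.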

Experiment [2] in a line: Stat Signaling Pathway (AID 446).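 Also: ME-180 cervical cancer cells given 40 pM IL-6 alongside compound; SIE-controlled beta-lactamase reporter measured as 460/530 nm FRET emission ratio; % is scaled to controls: 0 for no effect and ±100 for the full control effect.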 The following applies: ME-180 (cervical carcinoma) SIE beta-lactamase reporter, IL-6 stimulated, 5 h; at 17.2 µM (top of the series) unless noted. Put shortly: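 Compound effects on IL-6-induced STAT reporter activity were measured in ME-180 cells. After overnight culture, cells were co-treated with 40 pM IL-6 for 5 hrs before beta-lactamase substrate loading at room temperature.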

Experiment [3] concerns the target Glucocorticoid receptor (Homo sapiens) (UniProt P04150). Description: GR-GFP Redistribution (AID 450;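 active = compounds whose dose series gives a full or clear partial fitted curve of increased nuclear translocation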; also: potency is read from the fitted curve at half-maximal effect).
The target in experiment [4] is Mitogen-activated protein kinase 10 (Mus musculus) (UniProt Q61831). In words: JNK3 AlphaScreen Assay (AID 530).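 Also: kinase came from lysate of stimulated human HepG2 cells; signal reports phosphorylation of biotinylated GST-cJun 1-79 at Ser73 with 10 µM ATP; % is scaled to controls: 0 for no effect and ±100 for the full control effect.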 Put shortly: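 Activity was read by AlphaScreen after JNK3-containing HepG2 lysate (cytokine pre-activated) phosphorylated biotinylated GST-cJun with 10 uM ATP at room temperature. Phospho-Ser73 cJun antibody with Protein-A acceptor beads provided detection.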

Chain of Glucocorticoid receptor (Homo sapiens) (P04150 whole entry, looked up): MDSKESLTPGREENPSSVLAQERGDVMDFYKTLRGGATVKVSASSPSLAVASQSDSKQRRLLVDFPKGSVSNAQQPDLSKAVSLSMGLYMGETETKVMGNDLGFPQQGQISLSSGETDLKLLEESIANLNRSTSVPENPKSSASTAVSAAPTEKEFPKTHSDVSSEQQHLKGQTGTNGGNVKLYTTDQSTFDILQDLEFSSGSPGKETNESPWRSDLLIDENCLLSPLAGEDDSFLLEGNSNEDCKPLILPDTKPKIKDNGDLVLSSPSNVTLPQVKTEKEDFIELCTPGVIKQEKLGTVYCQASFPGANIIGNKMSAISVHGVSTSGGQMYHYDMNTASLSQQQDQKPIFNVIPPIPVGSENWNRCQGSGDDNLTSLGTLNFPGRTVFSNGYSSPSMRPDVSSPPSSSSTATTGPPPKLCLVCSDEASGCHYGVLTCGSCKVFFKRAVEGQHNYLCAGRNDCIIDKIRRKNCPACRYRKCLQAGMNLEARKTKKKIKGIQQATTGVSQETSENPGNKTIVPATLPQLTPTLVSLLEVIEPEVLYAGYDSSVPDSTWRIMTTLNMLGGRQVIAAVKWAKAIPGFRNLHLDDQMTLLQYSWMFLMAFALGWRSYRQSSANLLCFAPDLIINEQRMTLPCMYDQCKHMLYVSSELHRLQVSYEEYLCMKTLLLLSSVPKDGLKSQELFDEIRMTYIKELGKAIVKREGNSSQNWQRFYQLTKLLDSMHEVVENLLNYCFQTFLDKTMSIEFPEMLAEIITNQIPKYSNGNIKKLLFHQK

On to `COc1cccc(OC)c1OCC(C)CNCC1CCCO1` (stereo not drawn), for which, in experiment [1], the activity change, negative = inhibition was -18.8%. In experiment [2], the activity, negative = inhibition was 10.2%. For the same compound, the Potency in experiment [3] is more than 20.6 µM.
Taken in the same sequence, the figures for `CC1(C)CC(=O)C(C=NCC(O)c2ccccc2)=C(O)C1` (stereo not drawn) were -0.832%, 8.79% and more than 20.6 µM.
Turning to `COc1cccc(-c2nnc3sc(-c4ccc(C)cc4)nn23)c1`, the activity change, negative = inhibition in experiment [1] was -10.2%. Moreover, the activity, negative = inhibition in experiment [2] was 1.68%. In experiment [3], the Potency is more than 20.6 µM.
On the same counts, the results for `NC(=O)CSc1nnc2n(-c3ccccc3)c(=O)c3c4c(sc3n12)CCCCC4` are -30%, 9.67% and more than 20.6 µM.
On the same counts, the results for `COCCOC(=O)c1c(C)oc2ccc(OC(=O)COc3c(F)c(F)c(F)c(F)c3F)cc12` are -2.9%, 1.17% and more than 20.6 µM.
Taken in the same sequence, the figures for `Clc1ccc(-n2ncc3c(NCc4ccccn4)ncnc32)cc1` were -18.5%, -20.2% and more than 20.6 µM.
For the compound `Cc1ccc(OCC(O)CNS(=O)(=O)c2ccccc2C(=O)O)cc1` (stereo not drawn), in experiment [1], the activity change, negative = inhibition was 6.08%. In addition, in experiment [2], the activity, negative = inhibition is 4%. Further, the Potency in experiment [3] was more than 20.6 µM.
In the case of `CCn1cc(C(=O)NCc2ccco2)c(=O)c2cc(F)c(N3CCN(C(=O)c4ccco4)CC3)cc21`, the activity change, negative = inhibition in experiment [1] was -28.1%. Besides, the activity, negative = inhibition in experiment [2] was -28.5%. In addition, the Potency in experiment [3] was more than 20.6 µM.
Taken in the same sequence, the figures for `COC(=O)c1ccc(-c2sc3nc(N4CCOCC4)c4c(c3c2N)CCCC4)o1` were -5.04%, -5.83% and more than 20.6 µM.
On the same counts, the results for `Nc1c(Br)cc2oc(-c3ccccc3)nc2c1Br` are 4.7%, 14.6% and more than 20.6 µM.
On the same counts, the results for `CCOc1ccc(S(=O)(=O)N(C)CCO)cc1-c1nc2c(C(C)(C)C)nn(C)c2c(=O)[nH]1` are 6.99%, -3.41% and more than 20.6 µM.
On to `Cc1cccc(N2CN=c3s/c(=C\c4ccncc4)c(=O)n3C2)c1`, for which the activity change, negative = inhibition in experiment [1] is -17.2%. Besides, the activity, negative = inhibition in experiment [2] is -0.937%. The Potency in experiment [3] is more than 20.6 µM.
Taken in the same sequence, the figures for `COC(=O)c1ccccc1NC(=O)CSc1nnc(-c2ccncc2)o1` were 4.54%, 0.0286% and more than 20.6 µM.
As for `CC[C@]1(O)C[C@H]2CN(CCc3c([nH]c4ccccc34)[C@](C(=O)OC)(c3cc4c(cc3OC)N(C)[C@@H]3[C@](O)(C(=O)OC)[C@H](OC(C)=O)[C@]5(CC)C=CCN6CC[C@]43[C@@H]65)C2)C1`, the activity change, negative = inhibition in experiment [1] was 0.463% [at 38 µM]. In addition, the activity, negative = inhibition in experiment [2] is -18.9% [at 38 µM]. Besides, the Potency in experiment [3] was more than 46 µM. Further, in experiment [4], the Potency entry is “inactive”.
For `Cc1nc2oc(C(=O)c3ccc(Br)cc3)c(N)c2c2c1COC(C)(C)C2`, the activity change, negative = inhibition in experiment [1] was 27.3%. Besides, the activity, negative = inhibition in experiment [2] is 0.926%. The Potency in experiment [3] was more than 20.6 µM.
Taken in the same sequence, the figures for `N#Cc1c(N2CCCCC2)nc(N2CCCCC2)c2c1CCN(Cc1ccccc1)C2` were -13%, 17.8% and more than 20.6 µM.
Taken in the same sequence, the figures for `O=C(O)CSCC(=O)Nc1ccc(S(=O)(=O)N2CCCCC2)cc1` were 5.47%, 23% and more than 20.6 µM.
On the same counts, the results for `Cc1nc2sc3c(c2c(=O)o1)CC(C)(C)OC3` are -10.1%, -8.31% and more than 20.6 µM.
For `CN1CCc2cc(O)c(O)cc2[C@H](c2ccccc2)C1`, the activity change, negative = inhibition in experiment [1] is -1.87% [at 38 µM]. For the same compound, the activity, negative = inhibition in experiment [2] is -12.3% [at 38 µM]. The Potency in experiment [3] was more than 46 µM. The Potency result in experiment [4] is “inactive”.
On to `COCCCNc1nc2c(c(=O)[nH]c(=O)n2C)n1CC(O)COc1ccccc1` (stereo not drawn), for which the activity change, negative = inhibition in experiment [1] is 16.9%. Moreover, in experiment [2], the activity, negative = inhibition is -9.93%. In addition, the Potency in experiment [3] was more than 20.6 µM.
As for `COC(=O)[C@@H](NC(=O)c1cc(-c2ccccc2)nc2ccccc12)c1ccccc1`, the activity change, negative = inhibition in experiment [1] was -7.43% [at 38 µM]. Also, the activity, negative = inhibition in experiment [2] is 1.95% [at 38 µM]. Moreover, the Potency in experiment [3] was more than 46 µM. Further, in experiment [4], the Potency result was “inactive”.
On to `Cc1ccc(C(=O)CSC2=C(C#N)C(c3ccco3)C3=C(CCCC3=O)N2)cc1` (stereo not drawn), for which the activity change, negative = inhibition in experiment [1] was -8.28%. Besides, in experiment [2], the activity, negative = inhibition is -22.5%. Besides, the Potency in experiment [3] is more than 20.6 µM.
On to `Brc1cccc(-c2cnc3n2CCCCC3)c1`, for which the activity change, negative = inhibition in experiment [1] was -87.3% (active). For the same compound, the activity, negative = inhibition in experiment [2] was -10.7%. Moreover, the Potency in experiment [3] was more than 20.6 µM.
On the same counts, the results for `CCOC(=O)C1=C(C)N=C2SC(C)C(=O)N2C1c1ccc(C(=O)OC)cc1` (stereo not drawn) are -15.8%, -8.28% and more than 20.6 µM.
As to `FC(F)(F)c1cc(CO[C@@H]2CCCN[C@H]2c2ccccc2)cc(C(F)(F)F)c1`, the activity change, negative = inhibition in experiment [1] was 16.5% [at 38 µM]. In addition, the activity, negative = inhibition in experiment [2] is -14.5% [at 38 µM]. The Potency in experiment [3] was more than 46 µM. The Potency result in experiment [4] is “inactive”.
With `Cc1cc(C)c(C#N)c(SCC(=O)N2CCN(Cc3ccccc3)CC2)n1`, the activity change, negative = inhibition in experiment [1] is -24.4%. Further, the activity, negative = inhibition in experiment [2] is 11.8%. In addition, the Potency in experiment [3] is more than 20.6 µM.
Taken in the same sequence, the figures for `COc1ccc(C(=O)N/C(N)=N/c2nc3ccccc3o2)cc1` were -19%, -5.99% and more than 20.6 µM.
As to `C[C@H](O)[C@@H]1C(=O)N2C(C(=O)O)=C(SCCN=CN)C[C@@H]12`, the activity change, negative = inhibition in experiment [1] was -9.39%. The activity, negative = inhibition in experiment [2] is -2.21%. In experiment [3], the Potency was more than 20.6 µM. Besides, the Potency result in experiment [4] was “inactive”.
`CC(C)(C)n1cnc2cc(NS(=O)(=O)c3ccc(Br)cc3)ccc21`: the activity change, negative = inhibition in experiment [1] was -27.1%. For the same compound, in experiment [2], the activity, negative = inhibition was -28%. Further, the Potency in experiment [3] was more than 20.6 µM.
On the same counts, the results for `Cc1cccc(Nc2ncnc3ccccc23)c1` are -1.27%, -0.134% and more than 20.6 µM.
Taken in the same sequence, the figures for `C=C(C)CC1N(c2cccc(OC)c2)C(=O)[C@@H]2C(C(=O)O)[C@H]3C=C[C@@]12O3` (stereo partly drawn) were 5.5%, 3.15% and more than 20.6 µM.
On the same counts, the results for `COc1cc(C2C(C#N)=C(N)Oc3cc(C)n(CCc4ccccc4)c(=O)c32)cc2c1OCO2` (stereo not drawn) are -4.95%, -6.08% and more than 20.6 µM.
On to `COc1ccccc1Nc1ncc(-c2cccs2)s1`, for which the activity change, negative = inhibition in experiment [1] was 11.7%. In experiment [2], the activity, negative = inhibition was -4.45%. Moreover, in experiment [3], the Potency was more than 20.6 µM.
`COc1ccc(C2/C(=C(/O)c3ccc(OC(C)C)cc3)C(=O)C(=O)N2CCCN2CCOCC2)cc1` (stereo not drawn): the activity change, negative = inhibition in experiment [1] is -1.06%. In addition, in experiment [2], the activity, negative = inhibition is -10.9%. In addition, the Potency in experiment [3] is more than 20.6 µM.
Taken in the same sequence, the figures for `COc1ccc(OCC(O)Cn2c(Nc3cccc(C)c3)nc3c2c(=O)n(C)c(=O)n3C)cc1` (stereo not drawn) were 8.48%, -15.9% and more than 20.6 µM.
On the same counts, the results for `CCC1(C)Cc2c(C#N)c(N)sc(=S)c2CO1` (stereo not drawn) are -12.1%, -10.3% and more than 20.6 µM.
